An excerpt weighted towards active compounds, which were near 1.2% of everything screened.
RAD52 inh: RAD52 (human) annealing inhibition. P43351. inhibition, % at 18.7 µM. recombinant RAD52 DNA annealing, FRET fluorescence. AID 651710. 0.46% of 360,000 active;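 active means every replicate showing at least 50% inhibition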
CASP6 VEID inh: inhibitors of human caspase-6. 0.53% of 350,000 active. inhibition, % at 12.5 µM. purified caspase-6, Z-VEID-R110 cleavage fluorescence. P55212;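 active means mean inhibition across replicates at least about 35%, with every replicate also reaching that limit, limit read from the data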
Target sequence (P55212 24-179 limits assumed): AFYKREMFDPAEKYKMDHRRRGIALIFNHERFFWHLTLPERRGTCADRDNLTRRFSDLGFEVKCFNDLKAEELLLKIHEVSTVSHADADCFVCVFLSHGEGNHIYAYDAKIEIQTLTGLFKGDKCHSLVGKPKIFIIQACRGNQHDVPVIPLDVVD
Target sequence (P55212 194-293 limits assumed): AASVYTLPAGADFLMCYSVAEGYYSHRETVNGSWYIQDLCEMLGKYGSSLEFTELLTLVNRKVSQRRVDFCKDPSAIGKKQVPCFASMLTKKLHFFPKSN
RAD54 branch: blocks human RAD54 Holliday junction branch migration; Q92698; FAM/BHQ fluorescence; inhibition, % at 10.4 µM; 0.14% of 360,000 active; AID 602329;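 active means mean normalized replicate activity at least 40 and at least half of replicates scoring 40 or more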;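 further: inhibitors cause a drop in the FAM fluorescence signal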
N-glyco inh: N-linked glycosylation inhibition; reporter increase, % at 12.5 µM; D54 ERlucT glycosylation luciferase reporter, 24 h; percent of 100 nM tunicamycin response; 0.23% of 360,000 active;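 active means mean luciferase reporter signal, scaled so untreated is 0 and the glycosylation-blocking control 100, at or above a set limit in every replicate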;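 further: luciferase carries N-glycosylation sites so blocking glycosylation raises the light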
NSD2 inh: NSD2 (human) methyltransferase inhibition. AID 743445. 0.54% of 310,000 active. inhibition, % at 12.5 µM. NSD2 peptide methylation, AlphaScreen, 120 min; in the data active means inhibition above about 50%
Numbers stand for hits; - = inactive; . = no result given; ! = a repeat was not active.

SMILES	RAD52 inh	CASP6 VEID inh	RAD54 branch	N-glyco inh	NSD2 inh
COc1cc(NC(=O)c2ccc(-c3c(C)noc3C)c3ccoc23)cc(OC)c1OC	-	-	-	33	-
CC(C)Sc1ccccc1C(=O)Nc1ccc2c(c1)n(C)c(=O)n2C	-	-	-	34	-
CN1C(=O)c2cc(NC(=O)c3ccc(F)c(F)c3)ccc2OC[C@@H]2O[C@@H](CC(=O)N[C@@H]3CCN(Cc4ccccc4)C3)CC[C@@H]21	-	-	-	.	.
COc1ccc(-c2csc(N(CCCN(C)C)C(=O)c3ccc(C(C)(C)C)cc3)n2)cc1	-	-	-	-	-
CC(C)NC(=O)N(C)C[C@H]1OCCCC[C@H](C)Oc2ccc(NC(=O)c3ccccc3)cc2C(=O)N([C@H](C)CO)C[C@H]1C	-	-	-	.	.
CCCCCOC(=O)Cn1c(=O)oc2ccccc21	-	-	-	-	.
Cc1cc(C)cc(-n2cccc2/C=C2/C(=N)N3C(=NC2=O)SN=C3S(C)(=O)=O)c1	-	37	.	-	-
C[C@@H]1CN([C@@H](C)CO)C(=O)c2cc(NC(=O)NC3CCCCC3)ccc2O[C@@H]1CN(C)Cc1ccc(C(=O)Nc2ccccc2N)cc1	-	-	.	.	.
C[C@H]1CCCCO[C@H](CN(C)S(=O)(=O)c2cccs2)[C@@H](C)CN([C@@H](C)CO)C(=O)c2cc(NS(=O)(=O)c3cn(C)cn3)ccc2O1	59	-	-	.	.
CCOc1ncccc1C(=O)OC(C)C(=O)Nc1ccc(N2CCOCC2)cc1 (stereo not given)	-	35	-	-	-
O=C(C[C@@H]1CC[C@H]2[C@@H](COC[C@@H](O)CN2C(=O)c2ccncc2)O1)NC1CCC1	-	-	-	.	.
O=C(C[C@@H]1C=C[C@H](NC(=O)C2CC2)[C@@H](CO)O1)NC1CCC1	-	-	-	.	.
Cc1ccccc1NC(=O)C(C)OC(=O)C1CC(=O)N(Cc2ccco2)C1 (stereo not given)	-	55.3	-	-	-
CCOC(=O)C1=C(C)Nc2ccccc2N/C1=N\S(=O)(=O)c1ccc(Cl)cc1	-	-	-	-	-
O=C(C[C@H]1CC[C@@H]2[C@H](COC[C@H](O)CN2S(=O)(=O)c2ccccc2)O1)NCC1CCCCC1	55.5	-	-	.	.
O=C(C[C@H]1CC[C@@H]2[C@H](COC[C@H](O)CN2S(=O)(=O)c2ccccc2)O1)NCc1ccc(-c2ccccc2)cc1	56	-	-	.	.
N#CC(C#N)=C(N)/C(C#N)=C/c1cc(O)c(O)c(O)c1	-	41	-	-	.
Cc1noc(C)c1S(=O)(=O)N(C)C[C@H]1OCCCC[C@@H](C)Oc2ccc(NS(=O)(=O)c3ccc(F)cc3)cc2C(=O)N([C@H](C)CO)C[C@@H]1C	.	.	-	.	.
C[C@@H]1CN([C@H](C)CO)C(=O)Cc2cc(NC(=O)CCCN(C)C)ccc2O[C@@H]1CN(C)Cc1ccc(-c2ccccc2)cc1	79.1	-	-	.	.
O=c1cc(Br)c(O)c(Br)cc1Br	-	90.8	.	-	-
O=C(NC[C@@H]1CC[C@@H]2[C@@H](CN2S(=O)(=O)c2ccccc2[N+](=O)[O-])O1)C1CCOCC1	-	53	.	.	.
C[C@H](CO)N1C[C@H](C)[C@@H](CN(C)Cc2ccc(C(=O)Nc3ccccc3N)cc2)Oc2ccc(NC(=O)Cc3cn(C)c4ccccc34)cc2CC1=O	61.2	-	-	.	.
Cc1ccc2c(c1)c1c(n2CC(O)Cn2c(C)nc3ccccc32)CCCC1 (stereo not given)	-	-	-	-	.
CN(C)CC#Cc1ccc([C@H]2[C@H]3CN(C(=O)CN(C)C)CCCCN3[C@H]2CO)cc1	57	-	-	.	.
CC(=O)OCC1=C(C(=O)O)N2C(=O)C(NC(=O)c3ccc(COc4c(C)cccc4Cl)o3)C2SC1 (stereo not given)	-	40	-	-	.
SMILES	RAD52 inh	CASP6 VEID inh	RAD54 branch	N-glyco inh	NSD2 inh
O=C(C1CCCC1)N1CCC(CC2CC(c3cccc(Br)c3)=NO2)(C(=O)NCC2CCCCC2)CC1 (stereo not given)	-	-	-	-	.
COCC(=O)N1CC2(CN(C(=O)c3cccnc3)C2)c2c([nH]c3cc(OC)ccc23)[C@@H]1CO	-	-	.	.	.
Cc1ccc(S(=O)(=O)N(C)C[C@@H]2Oc3c(NS(=O)(=O)c4cccs4)cccc3C(=O)N([C@H](C)CO)C[C@H]2C)cc1	-	-	-	.	.
COCC(=O)Nc1ccc2c(c1)[C@@H]1C[C@H](CC(=O)NCc3cccc(F)c3)O[C@H](CO)[C@@H]1O2	-	-	-	.	.
COc1ccc(CN(C)C[C@H]2OCCCC[C@@H](C)Oc3ccc(NC(=O)Nc4ccccc4)cc3C(=O)N([C@@H](C)CO)C[C@@H]2C)cc1	.	.	-	.	.
CCc1ccc(S(=O)(=O)Nc2ccc(O)c3ccccc23)cc1	-	-	-	-	-
C[C@H]1CCCCO[C@@H](CN(C)Cc2ccc(C(=O)O)cc2)[C@@H](C)CN([C@@H](C)CO)C(=O)c2cc(NC(=O)c3ccncc3)ccc2O1	106	-	-	.	.
COc1ccccc1N1CCN(CC(=O)c2ccc(F)cc2)CC1	-	-	-	-	-
CO[C@H]1CN(C)C(=O)c2cc(NC(=O)c3ccccc3F)ccc2OC[C@@H](C)N(CC2CCOCC2)C[C@@H]1C	-	-	-	.	.
CO[C@H](C(=O)N(C)C[C@@H]1OCc2ccccc2-c2ccccc2C(=O)N([C@H](C)CO)C[C@H]1C)c1ccccc1	-	-	-	.	.
CCOc1cc(N2CCC(O)CC2)ccc1Nc1ncc2c(n1)N(C)c1ccccc1C(=O)N2C	-	-	.	.	.
COc1ccccc1C1C2=C(N=c3s/c(=C/c4cccc(OCC(=O)O)c4)c(=O)n31)c1ccccc1CC2 (stereo not given)	-	38	.	-	-
Cc1ccc(NC(=O)C(c2ccccc2)N2CCN(CC(=O)N3CCOCC3)CC2)cc1Cl (stereo not given)	-	47	-	-	-
C[C@@H]1CCCCO[C@@H](CN(C)Cc2ccc(C(=O)O)cc2)[C@@H](C)CN([C@H](C)CO)C(=O)c2cc(NC(=O)c3ccncc3)ccc2O1	76	-	-	.	.
O=C(C[C@H]1C=C[C@H](NC(=O)CN2CCOCC2)[C@H](CO)O1)NCc1cccc(F)c1	-	-	-	.	.
Cc1noc(C)c1S(=O)(=O)N(C)C[C@H]1OCCCC[C@@H](C)Oc2ccc(NS(=O)(=O)c3ccccc3)cc2C(=O)N([C@H](C)CO)C[C@@H]1C	-	-	-	.	.
CCOc1ccc2c(c1)C(NC(C)=O)C(=O)N2CCN1CCOCC1 (stereo not given)	-	55.1	-	-	.
COc1cc(-c2nnc3sc(C4CCCCC4)nn23)cc(OC)c1OC	.	.	-	-	.
CCCCCCCCCCOC(=O)Cn1c(COc2ccc(OC)cc2)[n+](C)c2ccccc21	.	.	58!	-	-
Cc1ccc(/C=C/C(=O)c2ccccc(=O)c2O)c(C)c1	-	39	-	-	-
C[C@@H]1CCCCO[C@@H](CN(C)C(=O)c2ccccc2)[C@H](C)CN([C@@H](C)CO)C(=O)c2cc(NC(=O)NC3CCCCC3)ccc2O1	-	-	-	.	.
O=C(NC1CCC1)[C@H]1[C@H](CO)[C@H]2Cn3c(ccc(-c4ccccc4F)c3=O)[C@H]2N1Cc1ccncc1	71	-	-	.	.
CC(=O)OCC1=C(C(=O)O)N2C(=O)C(NC(=O)COc3ccc(F)cc3)C2SC1 (stereo not given)	-	-	-	-	-

Bioassay records deposited in PubChem by Broad Institute.
